Source: PubChem BioAssay AID1159580 (chemical genetic matrix, 2015)
Values joined by “and” are separate entries in the source; they are usually repeats but may differ in a detail not shown here. Equal values may be shown once. Screen size: about 5,500 compounds; about 2,000 (36%) were called active. Roughly 18% stayed inconclusive and do not appear here. Rule as the data show it: active = normalized growth mostly below about 0.91 (no sharp cut-off); inconclusive = no clear call, values can overlap the other calls; inactive = mostly above about 0.92. This is one part of the list.

Test: chemical genetic growth profiling, strain panel (AID 1159580);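 also: tested at 20 µM; growth read once vehicle control cultures reached saturation at 30 °C; 1 = growth at the plate median or of vehicle wells; lower values mean less growth of the strain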
Conditions: S. cerevisiae deletion strains, growth OD

Measured: normalized growth

CC1OC1P(=O)(O)O (stereo not given)
inactive: locus YAL021C, strain ccr4, active compounds read low 1 | locus YAL026C, strain drs2, active compounds read low 1.02 | locus YAL030W, strain snc1, active compounds read low 0.998 | locus YAL040C, strain CLN3, active compounds read low 0.959 | locus YBL061C, strain skt5, active compounds read low 0.996 | locus YBR009C, strain hhf1, active compounds read low 0.978 | locus YBR021W, strain FUR4, active compounds read low 0.973 | locus YBR023C, strain chs3, active compounds read low 0.988 | locus YBR171W, strain sec66, active compounds read low 1 | locus YBR229C, strain ROT2, active compounds read low 0.994 | locus YBR231C, strain swc5, active compounds read low 0.992 | locus YBR279W, strain paf1, active compounds read low 0.991 | locus YCL011C, strain gbp2, active compounds read low 1.03 | locus YCL016C, strain dcc1, active compounds read low 0.984 | locus YCL029C, strain bik1, active compounds read low 0.993 | locus YCL061C, strain MRC1 (second series), active compounds read low 1.01 | locus YCL069W, strain vba3, active compounds read low 1 | locus YCR088W, strain abp1, active compounds read low 1 | locus YDL005C, strain med2, active compounds read low 0.977 | locus YDL035C, strain GPR1, active compounds read low 0.991 | locus YDL040C, strain nat1, active compounds read low 0.991 | locus YDL074C, strain BRE1, active compounds read low 1.04 | locus YDL101C, strain DUN1, active compounds read low 0.992 | locus YDL134C, strain PPH21, active compounds read low 0.977 | locus YDL185W, strain tfp1, active compounds read low 0.979 | locus YDL192W, strain arf1, active compounds read low 0.991 | locus YDR001C, strain nth1, active compounds read low 1 | locus YDR069C, strain doa4, active compounds read low 0.986 | locus YDR101C, strain arx1, active compounds read low 1 | locus YDR137W, strain rgp1, active compounds read low 1.01 | locus YDR150W, strain NUM1, active compounds read low 0.994 and 1 | locus YDR159W, strain sac3, active compounds read low 0.934 | locus YDR162C, strain NBP2, active compounds read low 0.987 | locus YDR195W, strain ref2 0.983 | locus YDR297W, strain sur2, active compounds read low 1.01 | locus YDR318W, strain mcm21, active compounds read low 0.984 | locus YDR334W, strain swr1, active compounds read low 1 | locus YDR335W, strain msn5, active compounds read low 0.996 | locus YDR363W, strain ESC2, active compounds read low 0.974 | locus YDR388W, active compounds read low 0.988 | locus YDR392W, strain spt3, active compounds read low 0.892 | locus YDR502C, strain sam2, active compounds read low 0.983 | locus YEL003W, strain gim4, active compounds read low 1 | locus YEL037C, strain rad23, active compounds read low 1 | locus YEL061C, strain CIN8 (second series), active compounds read low 1 | locus YEL061C, strain CIN8, active compounds read low 1 | locus YER002W, strain NOP16, active compounds read low 0.978 | locus YER015W, strain faa2, active compounds read low 0.981 | locus YER016W, strain bim1, active compounds read low 0.974 | locus YER110C, active compounds read low 0.987 | locus YER111C, strain swi4, active compounds read low 1 | locus YER155C, strain BEM2 (second series), active compounds read low 0.965 | locus YER155C, strain BEM2, active compounds read low 0.994 | locus YER167W, strain BCK2, active compounds read low 0.973 | locus YFR010W, strain ubp6, active compounds read low 1 | locus YGL078C, strain dbp3, active compounds read low 0.988 | locus YGL086W, strain mad1, active compounds read low 1 | locus YGL167C, strain pmr1, active compounds read low 0.997 | locus YGL173C, strain kem1, active compounds read low 0.99 | locus YGL227W, strain vid30, active compounds read low 1 | locus YGL240W, strain doc1, active compounds read low 0.968 | locus YGL248W, strain PDE1, active compounds read low 1.01 | locus YGL253W, strain hxk2, active compounds read low 1.03 | locus YGR078C, strain PAC10, active compounds read low 1.02 | locus YGR135W, strain pre9, active compounds read low 0.966 | locus YGR252W, strain gcn5, active compounds read low 0.982 | locus YHR013C, strain ard1, active compounds read low 0.987 | locus YHR027C, strain rpn1, active compounds read low 0.993 | locus YHR030C, strain SLT2, active compounds read low 0.994 | locus YHR079C, strain IRE1 (second series), active compounds read low 0.989 | locus YHR094C, strain hxt1, active compounds read low 0.987 | locus YHR129C, strain ARP1, active compounds read low 0.987 | locus YHR142W, strain chs7, active compounds read low 1.01 | locus YHR200W, strain rpn10, active compounds read low 0.989 | locus YIL066C, strain RNR3, active compounds read low 1 | locus YIL073C, strain SPO22, active compounds read low 0.944 | locus YIL125W, strain kgd1, active compounds read low 0.992 | locus YIR030C, strain dcg1, active compounds read low 0.985 | locus YJL092W, strain hpr5, active compounds read low 1 | locus YJL095W, strain BCK1 (second series), active compounds read low 0.998 | locus YJL095W, strain BCK1, active compounds read low 1.01 | locus YJL115W, strain asf1, active compounds read low 1 | locus YJL129C, strain trk1, active compounds read low 1.01 | locus YJL134W, strain LCB3, active compounds read low 0.989 | locus YJL154C, strain vps35, active compounds read low 0.996 | locus YJL164C, strain tpk1, active compounds read low 0.986 | locus YJL166W, strain qcr8, active compounds read low 0.986 | locus YJL168C, strain set2, active compounds read low 0.989 | locus YJL187C, strain SWE1 (second series), active compounds read low 1.02 | locus YJR043C, strain POL32, active compounds read low 1.01
